Measured values as given in the supplement of paper PMC10681739.

These sequences were tested against T1, ETS1 (UniProt P14921) (assay: ETS1 binding intensity (PBM fluorescence), ETS1 alone (arbitrary fluorescence units); higher = stronger binding). Details: ETS1 concentration 1 nM; RUNX1 concentration 0 nM.
T1 sequence: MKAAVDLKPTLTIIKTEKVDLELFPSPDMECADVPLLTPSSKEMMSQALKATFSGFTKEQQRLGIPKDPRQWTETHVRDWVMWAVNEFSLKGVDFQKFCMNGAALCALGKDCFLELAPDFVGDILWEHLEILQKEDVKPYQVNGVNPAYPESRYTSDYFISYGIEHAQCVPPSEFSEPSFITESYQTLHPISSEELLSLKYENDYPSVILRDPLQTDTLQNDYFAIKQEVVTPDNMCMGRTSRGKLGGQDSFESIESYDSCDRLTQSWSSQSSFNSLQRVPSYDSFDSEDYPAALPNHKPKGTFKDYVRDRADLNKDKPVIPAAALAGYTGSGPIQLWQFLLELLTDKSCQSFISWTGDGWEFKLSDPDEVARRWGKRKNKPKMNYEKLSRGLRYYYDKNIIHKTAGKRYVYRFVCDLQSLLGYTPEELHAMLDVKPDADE
Protocol: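 Cooperative genomic-context PBM: 36-bp genomic probes with neighbouring ETS1 and RUNX1 sites, double-stranded on Agilent 4x180k arrays. Full-length recombinant human ETS1 (1 nM) was incubated alone or with RUNX1 (25 nM) and detected with anti-ETS1 antibody plus Alexa488 secondary. Value is the median fluorescence intensity over 4 replicate spots; the ETS1+RUNX1 data were normalised to the ETS1-only data using probes without RUNX1 sites. The 36-bp variable region sits on the array probe with constant linker/primer flanks that are not printed.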
In the case of GAAGCTCCCCAAACAGGATGTGGTTAGGGAGAGGGG, the ETS1 binding intensity is reported as 8040.
TCTCGTCCGGTCCTTGCTCCCCCTCCCCGCAGCGCT was tested, and the ETS1 binding intensity was 637.
With TTTGATTTCCTGTCTCCATGTTGTGGTCAAGATTGC the ETS1 binding intensity was 1080.
For CTACAGGAAGTTCGAACTGGGCGGAGCCCACCGCAG, the ETS1 binding intensity was 1320.
Sequence TTCAGGAAATGCAAACGGCTGCAGAGACCGCAGAGG has an ETS1 binding intensity of 499.
Sequence GGAGAGTTGACTTCCGGCGGCTTGTGGGAGTGCTGG has an ETS1 binding intensity of 2740.
With TGCAGTCGTGAAAAAGGAAGTGGTTAAAGTGGCTAC the ETS1 binding intensity was 3680.
TAAGCAGGGAATAGAGGAAGTGGTTTTGTCTCAGGC was tested, and the ETS1 binding intensity was 3270.
AACTAGGCTTTTCTTTCCTGTGGTCCTTAAGGAGGC gave an ETS1 binding intensity of 461.
With GAAGTCACATCCTGTCTGTTGCGGCAGGGCACAGAG the ETS1 binding intensity was 1470.
Work on AGCCTTAATTACCCGGAAGTGCGGTCCCAGGGACTT yielded an ETS1 binding intensity of 8970.
With AACTGTCTCTACCCAGGAAGTGGTTTTATTTAAAAG the ETS1 binding intensity was 5160.
Sequence ACGTGATGGCAGTCTTCCTGCCCACAAGTTCTGGTC has an ETS1 binding intensity of 422.
CTCCAGGGACAACCCGGAAACCACATTGCCCAGCGT gave an ETS1 binding intensity of 2230.
Work on TTTTGCCCAACAGGATGTGGTTTCTAAAGCAGACGG yielded an ETS1 binding intensity of 6620.
TGGGGAGCAGGAAGCTGGGGGCGGTTGTGGAGGGAC gave an ETS1 binding intensity of 1130.
For CCCCGTTACGCCCATCCGGCTCCCGCATAGGGCGTC, the ETS1 binding intensity was 442.
Sequence CCCACTTCCTGTCCCTGCATGCTGTGGGGCAGGCAG has an ETS1 binding intensity of 1500.
Sequence AATGTAGGAAATTCCACTGCATAATTTGTGGTAGTG has an ETS1 binding intensity of 478.
Sequence TCTTGTTTCTTCCGTTACCGGAGCGCGGTCACGTGA has an ETS1 binding intensity of 455.
In the case of GACTTCCTGTTGAAGATTGGCCTCTGCGGTACCACG, the ETS1 binding intensity is reported as 951.
With GCGGAGTGTTACGTAGGAAGTGGTTGTGACGTCATT the ETS1 binding intensity was 1190.
For TGGCTTGAGCTCAGGAAGTTGTGGCTGCAGTAAGCT, the ETS1 binding intensity was 1470.
CAGCCAGCCAGGAAGCAGGGGCTGCGGGGCTGACAG showed an ETS1 binding intensity of 691.
In the case of GGGGAACGGAAGCTGCTGTCGTTACTGGCGGTTGTA, the ETS1 binding intensity is reported as 1510.
With TGCTCCACTCGGAAGTGGTGCCGCAGCTCTTCGATG the ETS1 binding intensity was 697.
GTGCAGACAGGAAATAGCTGCTCTGCGGCAGCCCGA showed an ETS1 binding intensity of 5830.
Work on TTTCGAGAAAACCGGAAGTGCGTGGTCACGCCCCGC yielded an ETS1 binding intensity of 29400.
Work on GTGCTCCTCGCTTCCTCCGCGGTCTTCCGAGCGGTC yielded an ETS1 binding intensity of 465.
ACAGGTTCAGGAAGCGGCCGTGGTTGTTAGTGGTGT was tested, and the ETS1 binding intensity was 718.
Work on GGGGCAGCTTCCGGCAGGAGAGCCCGCATTCCCGGC yielded an ETS1 binding intensity of 903.
AGTTGGTTCCTTCCGGTGGGTTTGTGGGCTTGGGGT showed an ETS1 binding intensity of 1400.
In the case of CCTACACTTCCCAGAGAACCTAGCGGTTACGCCAAC, the ETS1 binding intensity is reported as 401.
GAGGCAGGCGGATGTCAGTGTGGTTAGAGCACAGTG showed an ETS1 binding intensity of 1170.
Work on CCCTCCTCTTTCGTTTCCTAACCGCAAATTCCATCA yielded an ETS1 binding intensity of 487.
Sequence ATGGGTACAGGATTTCCTTTTGTGGTGATGAAAATG has an ETS1 binding intensity of 697.
With CACCTCAGCTTCCTGTGTAGCTGGGACCACAGGCAT the ETS1 binding intensity was 687.
With TCTCTATGGTTTCCGTTGGGTGTGTGGTTTTTTTGT the ETS1 binding intensity was 579.
Sequence GGGATCTACTTCCTCTCTCGGCCGCGGCCGCAGCAC has an ETS1 binding intensity of 790.
CAGCTTCCGGGCTAATTAGCAGTCGCGGTGTGCCGC was tested, and the ETS1 binding intensity was 413.
